# HT1080 IDH1KD tx: HT-1080 IDH1 knockdown cell toxicity (counter line); HT-1080 IDH1 knockdown viability, ATP luminescence, 48 h; Potency, µM (series often up to 46.1 µM), without a hit: at the highest dose activity, negative = toxicity, hits mostly cytotoxic; 360,000 compounds, 2% hits; AID 686971;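 also: 0% = DMSO wells and -100% = cell-free medium wells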
#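 Luminescent ATP read-out (CellTiter-Glo, 10 min at room temperature) after 48 h compound exposure at 37 °C gave viability of IDH1-knockdown HT-1080 cells. Activity was normalised to DMSO and cell-free wells, then fitted as concentration-response curves.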
# TGFb inhibitor: inhibitors of TGF-b signaling. HepG2 CAGA-GFP TGF-b/SMAD3 reporter, GFP fluorescence, 18 h; TGF-beta stimulated, 500 pg/mL final. Potency, µM (top dose mostly 46.1 µM), for the others: at the highest dose activity, negative = inhibition, actives largely listed as inhibitors. 410,000 compounds, 1.2% hits. AID 588855; also: % is scaled to controls: 0 for no effect and ±100 for the full control effect; nearly all actives have a fitted effect of over 65% in size
#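 HEPG2 CAGA-GFP cells (1000/well, DMEM with 1% FBS) were pre-incubated 2 h at 37 degrees C, given compound by pin tool, then stimulated with TGF-beta at 500 pg/mL final for 18 h before per-cell GFP fluorescence imaging.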
# HepG2 tox: kills HepG2 cells in TGF-b inhibitor counter-screen; HepG2 CAGA-GFP viability, ATP luminescence, 18 h; Potency, µM (top dose mostly 46.1 µM), without a hit: top-dose activity change, negative = cytotoxicity, hits mostly cytotoxic; 410,000 compounds, 0.76% hits; AID 588856
#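 HepG2 CAGA-GFP cells (1000/well, DMEM with 1% FBS) received compound, then TGF-beta at 500 pg/mL final, and were incubated 18 hours at 37 degrees C. Viability was read by CellTiter-Glo luminescence. Media-only wells were set as complete cell-killing and DMSO as no toxicity.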
# ATXN2 expr inh: reduces ATXN2 reporter expression in HEK-293 cells; HEK-293 ATXN2-luciferase reporter, luminescence, 24 h; Potency, µM (top dose mostly 57 µM), for the others: at the highest dose activity change, negative = inhibition, usual class: inhibitors; 360,000 compounds, 0.72% hits; AID 1745845; also: % is scaled to controls: 0 for no effect and ±100 for the full control effect; nearly all actives have a fitted effect of over 55% in size
#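 ATXN2-luciferase reporter cells (luciferase flanked by upstream and downstream ATXN2 gene portions) were treated 24 h at 37 °C with compounds at up to 57 uM. SteadyGlo luminescence gave expression; GF-AFC fluorescence gave viability.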
# HT1080-NT tox: kills 2HG-producing HT-1080-NT fibrosarcoma cells. 360,000 compounds, 1.6% hits. AID 686970. Potency, µM (top dose mostly 46.1 µM), inactives show at the highest dose activity, negative = less viability, actives largely listed as cytotoxic. HT-1080-NT fibrosarcoma viability, CellTiter-Glo ATP luminescence, 48 h;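 also: NT is the 2HG producing partner of a matched IDH1 knockdown line; 0% = DMSO-treated cells and -100% = media-only wells without cells; nearly all actives have a fitted effect of over 55% in size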
#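 Fibrosarcoma NT cells, 750 per well in 5% FBS RPMI, were exposed to compound for 48 hours. Viability: CellTiter-Glo luminescence.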
# S2 tox: viability counter-screen for ATXN expression inhibitors; S2 cells (HEK-293 line with an ATXN2-luciferase reporter) viability, CellTiter-Fluor protease fluorescence, 24 h; Potency, µM (top dose mostly 56.7 µM), actives largely listed as cytotoxic; 400,000 compounds, 0.49% hits; AID 651635; also: nearly all actives have a fitted effect of over 40% in size
# Starred values were filed as active, the others as inactive; i = inactive; ? = inconclusive; nt = not tested or not shown; ! = a repeat was not active; [ ] = dose if it differs, or a comment. Only some compounds are listed: those with a hit (about 3.8% of all), similar ones and a draw of the others. Calls follow the shape of the dose curve; as a rule, active = well fitted curve in the direction sought with a large enough effect; inconclusive = small, poorly fitted or top-dose-only effect, or another doubt; inactive = no such curve, though single readings can be large; an effect the other way counts as inactive or inconclusive. Potency is read from the fitted curve at half-maximal effect.
SMILES,HT1080 IDH1KD tx,TGFb inhibitor,HepG2 tox,ATXN2 expr inh,HT1080-NT tox,S2 tox
CCc1nnc(NC(=O)CSc2nnc(-c3ccccc3NC(=O)c3ccccc3)o2)s1,-24.9%[9.24 µM],-16.6%,-24.1%,-10.4%,12.6µM*,i
CCOCN(C(=O)Cn1cnc2cc(C)c(C)cc21)c1c(C)cccc1CC,nt,-29.3%,-19.7%,-19.1%,nt,28.2µM*
C=CCNC(=O)/C(C#N)=C/c1cc(Br)ccc1OC,?,-25.5%,-37.2%,-27.4%,20.6µM*,?
C=CCNc1c(O)cc2c(O)c1C[C@@H](C)C[C@H](OC)[C@@H](O)[C@@H](C)C=C(C)[C@H](OC(N)=O)[C@@H](OC)C=CC=C(C)C(=O)N2,nt,nt,nt,0.769µM*,nt,nt
c1cc2c(cc1C1=NNC(=NC3CC3)SC1)OCCO2,11.6µM*,?,-78.3%,nt,16.4µM*,?
COCCNc1nc(N)c([N+](=O)[O-])c(Nc2ccc(F)cc2)n1,14.6µM*,3.8%,8.9%,-7.5%,?,i
Cc1ccc(S(=O)(=O)Cc2cc(F)c([N+](=O)[O-])cc2[N+](=O)[O-])cc1,6.51µM*,?,-101.2%,?,2.91µM*,?
CCOCCCN1C(=O)CN(C2CCCCCC2)C(=O)C1c1ccc(OC(C)C)c(OC)c1 (stereo not drawn),nt,0.4%,2.8%,nt,nt,nt
CNC(C)C(=O)NC(C(=O)N1CCCC1C(=O)NNc1ccccc1)C(C)C (stereo not drawn),2.31µM*,-8.9%,-38.6%,?,1.3µM*,i
Nc1nc(N)c(-c2cccc(C(F)(F)F)c2)c(Cc2cccc(C(F)(F)F)c2)n1,4.61µM*,?,8.91µM*,?,?,i
Fc1cccc(Cc2c(-c3ccco3)nc3ccc(Br)cn23)c1,16.4µM*,?,-97.2%,-24.7%,?,nt
CC(C)NC(=O)CC(c1ccccc1)c1cc(Br)ccc1O (stereo not drawn),?,-7.2%,-22.7%,-8.2%,0.2%[9.24 µM],i
C=CCC[C@@H](Cc1ccc(F)cc1)C(=O)OC[C@@H](Cc1c[nH]c2ccccc12)NC(=O)[C@H](CC=C)CC(=O)NCCO,-6.3%,?,-83.0%,?,5.5%,28.2µM*
COc1ccc(-c2nc(C)c(CCNC(=O)C(=O)Nc3ccccc3F)s2)cc1,nt,2.4%,1.0%,7.1%,nt,i
Cc1ccc2c(CNCCc3ccc(Cl)cc3)c(C(=O)O)n(Cc3ccc(F)cc3)c2c1,nt,?,-32.8%,9.5%,nt,?
COc1ccc(OCC(O)Cn2c(=N)n(Cc3ccccc3)c3ccccc32)cc1 (stereo not drawn),11.2µM*,?,-97.3%,?,?,nt
Cc1cc(C)c(S(=O)(=O)c2ccc(Cl)cc2)c(Cl)n1,-7.6%,5.1%,5.1%,-4.3%,-16.2%,i
CCCC[n+]1ccn(-c2nc3ccccc3nc2[N-]S(=O)(=O)c2ccccc2)c1,1.2%,5.3%,2.7%,5.5%,5.2%,i
CN1C2=NCCN2C(=O)c2cc(Cl)ccc21,-0.1%,?,-50.9%,4.7%,-3.2%,i
Cc1ccc(-c2nc3c(c(=O)c4ccccc4n3C)c(=O)n2Cc2ccco2)cc1,3.1%,12.5%,31.3%,-7.8%,-16.9%,i
CC(=O)Nc1ccc(Nc2cc(C)nc3c(-c4ccccc4)cnn23)cc1,13µM*,0.0%,-1.9%,40.0%,14.6µM*,i
CCOc1cc(CNC(=O)Cn2ncn3c(cc4cc(F)ccc43)c2=O)cc(OCC)c1OCC,nt,-7.3%,-4.4%,-0.7%,nt,i
C#CCOCCOCCOCCNc1nc(N2CCN(C(=O)CCCCCCCCCCNC(=O)[C@@H]([C@H](C)O)n3cc(C)nn3)CC2)nc(N2CCN(C(=O)CCCCCCCCCCNC(=O)[C@@H]([C@H](C)O)n3cc(C)nn3)CC2)n1,20.6µM*,-9.5%,-3.4%,-13.8%,-27.4%,i
Cc1cnc(C)c(-c2cc(F)cc3c2OC(CNC(=O)C2CCOC2)C3)n1 (stereo not drawn),nt,nt,nt,nt,nt,i
COCCCN=C(c1ccco1)n1c(=S)nc(-c2ccco2)n(CCCOC)c1=S,7.94µM*,0.1%,-5.9%,24.0%,5.62µM*,i
SMILES,HT1080 IDH1KD tx,TGFb inhibitor,HepG2 tox,ATXN2 expr inh,HT1080-NT tox,S2 tox
CC(=O)Nc1ccc(NC(=O)COc2cc(O)c3c(c2)OC(C)(C)CC3=O)cc1,-1.7%,4.3%,-17.6%,25.0%,-0.5%,i
Cc1ccc2c(c1)C(=O)C(=O)N2CCCOc1ccccc1C,-28.8%,?,-21.3%,-15.7%,?,?
Cc1cc2nc(/C(C#N)=C/c3ccncc3)[nH]c2cc1C,23.1µM*,-26.8%,-21.6%,3.2%,?,i
Cc1c(CCC(=O)NCc2ccc(F)cc2)c(=O)oc2cc(O)ccc12,nt,4.3%,-4.0%,-4.1%,nt,i
COc1ccc(CCN(Cc2nc3ccccc3c(=O)[nH]2)C(=O)c2ccco2)cc1,-4.8%,-4.3%,6.6%,1.4%,-6.5%,i
C#C[C@]1(O)CC[C@H]2[C@@H]3CCc4cc(O)ccc4[C@H]3CC[C@@]21C,20.6µM*,-13.0%,-3.9%,-9.0%,9.2µM*,?
O=C(Cn1cc(SCc2cccc(C(F)(F)F)c2)c2ccccc21)N1CCCCCC1,nt,?,-14.3%,nt,nt,nt
CCOC(=O)c1c(C)c(-c2ccccc2)n(CC(=O)Nc2cc(C)ccc2OC)c1C,nt,-16.7%,-0.7%,-3.3%,nt,i
CC1CC(C)CN(c2oc(-c3ccc(OCc4ccccc4Cl)cc3)nc2C#N)C1 (stereo not drawn),nt,0.7%,-2.4%,nt,nt,nt
COc1ccc(NC(=O)c2ccco2)cc1NC(=O)c1cccc(C)c1OC,nt,-0.1%,-3.9%,-19.2%,nt,?
CN(C)CC/C=C1\c2cc(Cl)ccc2Sc2cc(F)c(F)cc21,-17.3%,?,-128.5%,-21.0%,?,i
Brc1ccc(Nc2c3c(nc4nncn24)CCC3)cc1,nt,nt,-17.9%,nt,nt,nt
Nc1ncnc2c1nc(Cl)n2[C@@H]1O[C@H](CO)[C@@H](O)[C@@H]1O,nt,?,-91.6%,?,nt,nt
CN(C)c1nc(-c2ccccn2)nnc1-c1ccccc1,?,2.5%,-4.3%,8.91µM*,-23.9%,i
c1nc2nc(Nc3ccc(N4CCOCC4)cc3)nc(NC3CCCCC3)c2[nH]1,nt,nt,nt,24.3µM*,nt,nt
CCOC(=O)c1c2c(n(Cc3ccccc3)c1C)C(=O)C(=O)c1ccccc1-2,?,?,-106.3%,18.9µM*,23.1µM*,15µM*
CCC(CC)C(=O)N(CCc1ccc(OC)cc1)Cc1nc2ccccc2c(=O)[nH]1,7.08µM*,?,-29.6%,-11.7%,?,?
O=C(NCC(c1cccnc1)N1CCc2ccccc21)c1ccc(F)cc1 (stereo not drawn),nt,?,-32.0%,nt,nt,nt
COc1ccc(C(O)c2ncc(-c3cccc(C(F)(F)F)c3)[nH]2)cc1F (stereo not drawn),-24.3%,5.3%,-39.4%,-28.7%,-11.5%,i
